According to the supplement of paper PMC4709259:
Counter-ions that a name gives are not always drawn. ± gives the standard deviation.

Tests used:
Jurkat [1] = experiment: mean cell size (FSC-A) relative to DMSO control (fraction of control); higher = larger cells; settings: 48 h
Procedure, shortened: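 Jurkat cells seeded at 600 cells/µl were incubated 1 h, then exposed for 48h to the Enzo Screen-Well FDA Approved Drug Library v2.0 at 25µM in 0.9% (v/v) final DMSO. Drugs that cut counts below 20% of controls were diluted 10-fold and retested, down to 25nM. Cell count and mean cell size (forward scatter area) were read on an Accuri C6 flow cytometer, relative to solvent-only controls. Plates held 6-12 controls; values are means of 3 biological replicates.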

Jurkat [2] = experiment: cell count relative to DMSO control (fraction of control); higher = more cells (less growth inhibition); settings: 48 h

Row | Compound | mean cell size (Jurkat [1]) | cell count (Jurkat [2])
1 | CN1CCC[C@H]1c1cccnc1 [Nicotine] (concentration: 25 µM) | 0.936 ± 0.045 | 0.561 ± 0.18
2 | Cc1cccc(C)c1OCC(=O)N[C@@H](Cc1ccccc1)[C@@H](O)C[C@H](Cc1ccccc1)NC(=O)[C@H](C(C)C)N1CCCNC1=O [Lopinavir] (concentration: 25 µM) | 0.8546 ± 0.0077 | 0.373 ± 0.029
3 | Cn1ccnc1S [Methimazole] (concentration: 25 µM) | 0.951 ± 0.011 | 0.842 ± 0.092
4 | CC(=O)N[C@H]1[C@H]([C@H](O)[C@H](O)CO)OC(C(=O)O)=C[C@@H]1NC(=N)N [Zanamivir] (concentration: 25 µM) | 0.993 ± 0.052 | 0.647 ± 0.18
5 | COc1ccc(Cl)cc1C(=O)NCCc1ccc(S(=O)(=O)NC(=O)NC2CCCCC2)cc1 [Glyburide] (concentration: 25 µM) | 1.02 ± 0.051 | 0.806 ± 0.047
6 | CN[C@H](CC(C)C)C(=O)N[C@H]1C(=O)N[C@@H](CC(N)=O)C(=O)N[C@H]2C(=O)N[C@H]3C(=O)N[C@H](C(=O)N[C@H](C(=O)O)c4cc(O)cc(O)c4-c4cc3ccc4O)[C@H](O)c3ccc(c(Cl)c3)Oc3cc2cc(c3O[C@@H]2O[C@H](CO)[C@@H](O)[C@H](O)[C@H]2O[C@H]2C[C@](C)(N)[C@H](O)[C@H](C)O2)Oc2ccc(cc2Cl)[C@H]1O [Vancomycin·HCl] (concentration: 25 µM) | 1.02 ± 0.021 | 1.19 ± 0.13
7 | CCc1nc(N)nc(N)c1-c1ccc(Cl)cc1 [Pyrimethamine] (concentration: 25 µM) | 0.959 ± 0.018 | 0.2 ± 0.033
8 | NC(=O)N1c2ccccc2CC(=O)c2ccccc21 [Oxcarbazepine] (concentration: 25 µM) | 0.952 ± 0.015 | 0.772 ± 0.15
